Compound activity deposited in PubChem by National Center for Advancing Translational Sciences (NCATS).
Most compounds without a hit are left out; they make up all but 1% or so of the library.
WRN helicase inh = inhibitors of human WRN helicase | 0.46% of 360,000 active | WRN helicase unwinding, fluorescent forked duplex, kinetic | Q14191 | Potency, µM (titrated, usually from 114 µM), inactives show at the highest dose activity change, negative = inhibition, actives largely listed as inhibitors; further: nearly all actives have a fitted effect of over 55% in size
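Kinetic red-fluorescence monitoring (525/598 nm) tracks WRN helicase activity after 100 nM fluorophore-quencher forked duplex and 2 mM ATP are added to 20 nM enzyme pretreated 15 min at room temperature with compound.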
BLM inh = blocks DNA unwinding by human BLM helicase. P54132. recombinant BLM DNA unwinding, fluorescence dequenching. Potency, µM (highest dose often 56.1 µM), for inactives: top-dose activity change, negative = inhibition, most hits filed as inhibitors. 0.2% of 350,000 active;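 further: plate controls were vehicle for no effect and no enzyme for full effect; nearly all actives have a fitted effect of over 35% in size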
RECQ1 inh = inhibitors of human RECQ1 DNA helicase; P46063; RECQ1 DNA unwinding, red fluorescence kinetic read; Potency, µM (titrated, usually from 57.3 µM), without a hit: top-dose activity, negative = inhibition, usual class: inhibitors; 0.54% of 240,000 active;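 further: plate controls were vehicle for no effect and no enzyme for full effect; nearly all actives have a fitted effect of over 30% in size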
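50 nM RECQ1T1 preincubated 15 min with compound in Tris pH 8.0 buffer with MgCl2, DTT, Tween-20 and 2.5 ug/ml poly(dI-dC); started with 200 nM TAMRA/BHQ-2 forked duplex and 2 mM ATP. Unwinding read as fluorescence (525/598 nm), two reads 2 h apart.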
L3MBTL1 inh = blocks human L3MBTL1; Q9Y468; AlphaScreen L3MBTL1–H3K9me1 peptide binding; Potency, µM (highest dose often 57.1 µM), for the others: top-dose activity, negative = inhibition, usual class: inhibitors; 0.66% of 230,000 active; further: nearly all actives have a fitted effect of over 60% in size
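L3MBTL1 50 nM + b-AHA-H3(1-15)K9me1 75 nM, 30 min RT; compound added, 30 min RT; streptavidin donor/Ni-chelate acceptor beads 10 ug/mL each final, 30 min RT dark; AlphaScreen read.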
FEN1 inhibitor = blocks human flap endonuclease 1 | P39748 | Recombinant FEN1 flap cleavage, fluorescence, 15 min | Potency, µM (doses to about 114 µM), inactives show at the top dose activity change, negative = inhibition, hits mostly inhibitors | 0.35% of 390,000 active; further: nearly all actives have a fitted effect of over 65% in size
Target sequence (P39748 whole entry, looked up): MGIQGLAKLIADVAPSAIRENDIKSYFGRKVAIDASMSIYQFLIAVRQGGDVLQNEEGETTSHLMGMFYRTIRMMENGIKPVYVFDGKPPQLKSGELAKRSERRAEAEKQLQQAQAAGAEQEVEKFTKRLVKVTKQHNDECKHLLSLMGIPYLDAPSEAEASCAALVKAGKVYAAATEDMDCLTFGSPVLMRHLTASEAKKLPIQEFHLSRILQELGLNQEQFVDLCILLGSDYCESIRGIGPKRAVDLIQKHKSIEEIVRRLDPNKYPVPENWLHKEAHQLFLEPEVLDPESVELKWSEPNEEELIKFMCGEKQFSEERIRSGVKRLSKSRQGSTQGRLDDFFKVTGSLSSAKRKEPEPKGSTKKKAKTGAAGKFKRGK
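Recombinant FEN1 (10 nM) was preincubated with pin-transferred compounds for 15 min at room temperature, then flap DNA substrate (50 nM final) was added. Plates were read at 0 and 15 min, and normalized concentration–response data were fitted to a four-parameter Hill equation.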
APE1 inh-1 = inhibitors of human APE1 endonuclease | recombinant APE1, TAMRA/BHQ-2 abasic DNA cleavage fluorescence | Potency, µM (top dose mostly 65.8 µM), without a hit: top-dose activity change, negative = inhibition, actives largely listed as inhibitors | 0.35% of 350,000 active | AID 2517;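 further: plate controls were vehicle for no effect and reference inhibitor for full effect; nearly all actives have a fitted effect of over 55% in size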
Target sequence (P27695 whole entry, looked up): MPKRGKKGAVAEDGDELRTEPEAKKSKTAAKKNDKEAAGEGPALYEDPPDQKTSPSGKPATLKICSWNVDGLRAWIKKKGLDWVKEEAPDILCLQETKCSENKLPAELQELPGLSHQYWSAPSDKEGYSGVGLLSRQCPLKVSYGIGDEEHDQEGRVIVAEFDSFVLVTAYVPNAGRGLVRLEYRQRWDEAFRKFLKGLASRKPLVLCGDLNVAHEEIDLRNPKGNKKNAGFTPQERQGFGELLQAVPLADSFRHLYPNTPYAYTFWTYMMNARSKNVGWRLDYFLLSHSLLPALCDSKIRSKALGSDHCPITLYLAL
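Step 1: APE1 (0.75 nM) with compound, 15 min RT. Step 2: add 50 nM fluorophore/quencher THF duplex. Step 3: three fluorescence reads 60 s apart (525/598 nm); read 3 minus read 1 = reaction progress.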
APE1 dye cs = displaces fluorescent dye from DNA, flagging APE1 artifacts; shares compounds with APE1 inh-1; DNA fluorescent dye displacement counterscreen, fluorescence; Potency, µM (titrated, usually from 28.5 µM), for the others: at the highest dose activity change, negative = inhibition, hits mostly inhibitors; 7% of 480 active;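 further: loss of thiazole orange fluorescence as the dye is displaced from duplex DNA; 0% = ThO with dsDNA and no compound and -100% = ThO without dsDNA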
EndoIV counter = Endo IV (E. coli) inhibition counter-screen. E. coli Endo IV, fluorogenic AP-site DNA cleavage. AID 2565. shares compounds with APE1 inh-1. 4% of 560 active. Potency, µM (top dose mostly 27.1 µM), for the others: at the top dose activity change, negative = inhibition, usual class: inhibitors;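 further: plate controls were uninhibited enzyme wells for no effect and no enzyme buffer wells for full effect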
APE1 inh-2 = confirmation of inhibitors of human APE1 endonuclease | shares compounds with APE1 inh-1 | purified APE1, fluorogenic abasic-site DNA cleavage | Potency, µM (highest dose often 57.1 µM), for the others: at the highest dose activity change, negative = inhibition, most hits filed as inhibitors | 44% of 750 active | AID 2572; further: nearly all actives have a fitted effect of over 30% in size
APE1 FP inh = compounds that displace a DNA probe from human APE1. AID 2573. Potency, µM (highest dose often 28.5 µM), inactives show top-dose activity, negative = inhibition, actives largely listed as inhibitors. 7% of 480 active. APE1 binding to TAMRA-labelled double-stranded DNA, fluorescence polarization displacement. shares compounds with APE1 inh-1
Numbers without * were called inactive; i = inactive; ? = inconclusive; · = not tested or not shown; [ ] = remark or other dose. The call rests on the fitted dose curve; in most records, active means well fitted curve in the direction sought with a large enough effect; inconclusive means small, poorly fitted or top-dose-only effect, or another doubt; inactive means no such curve, though single readings can be large; an effect the other way counts as inactive or inconclusive. Unless noted, on the % scale 0 is the no-effect control and ±100 the full control effect; potency means the concentration at half of the fitted maximal effect.

SMILES | WRN helicase inh | BLM inh | RECQ1 inh | L3MBTL1 inh | FEN1 inhibitor | APE1 inh-1 | EndoIV counter | APE1 inh-2 | others
CCOC(=O)/C(C#N)=C/c1cccn1-c1ccc(Cl)cc1 | -3% | -5% | -17% | -1% | 8% | -3% | · | ·
O=C(O)c1cccc(O)c1O | -2% | · | · | · | 16% | · | · | ·
Fc1ccc(C2CC(c3cccs3)=NN2c2ccccc2)cc1 (stereo not given) | -12% | -10% | i | 244% | -8% | -6% | · | -17%
Cc1c(-c2ccc(Cl)cc2)oc(=O)c2c(N)n(-c3ccccc3)nc12 | -32% | ? | -10% | -2% | -9% | -7% | · | ?
Cc1ccc(/C=N/Nc2cc(C)nc(NCc3ccccc3)n2)cc1 | -3% | -14% | -17% | -23% | -23% | 2% | · | ·
O=C(COc1ccc([N+](=O)[O-])cc1)NCc1cccnc1 | 4% | 2% | i | 8% | -4% | 3% | · | ·
Cc1ccc2nc(/C(C#N)=C/c3ccc(-c4ccccc4C(=O)O)o3)[nH]c2c1 | -18%[11.6 µM] | -11% | · | · | ? | ? | · | ·
CC[C@H](C)[C@H](NC(=O)[C@H](Cc1ccc(O)cc1)NC(=O)[C@H](Cc1cnc[nH]1)NC(=O)[C@H](CCCNC(=N)N)NC(=O)[C@H](CC(C)C)NC(=O)[C@H](C)NC(=O)[C@H](CO)NC(=O)[C@H](Cc1ccc(O)cc1)NC(=O)[C@H](Cc1ccc(O)cc1)NC(=O)[C@H](CCCNC(=N)N)NC(=O)[C@H](C)NC(=O)[C@H](CCSC)NC(=O)[C@H](CC(=O)O)NC(=O)[C@H](CCC(=O)O)NC(=O)[C@H](C)NC(=O)[C@@H]1CCCN1)C(=O)N[C@@H](CC(N)=O)C(=O)N[C@@H](CC(C)C)C(=O)N[C@H](C(=O)N[C@H](C(=O)N[C@@H](CCCNC(=N)N)C(=O)N[C@@H](CCC(N)=O)C(=O)N[C@@H](CCCNC(=N)N)C(=O)N[C@@H](Cc1ccc(O)cc1)C(N)=O)[C@@H](C)O)[C@@H](C)CC | · | 4% | -4% | · | · | 4% | · | ·
O=c1cc(-c2ccc(O)cc2)oc2c(C3OCC(O)C(O)C3O)c(O)c(C3OC(CO)C(O)C(O)C3O)c(O)c12 (stereo not given) | -2% | -12% | -15% | · | ? | 20µM* | -4% | 4.5µM* | APE1 dye cs=-7%;APE1 FP inh=1%
CC(=O)c1cccc(NC(=O)c2ccc(S(=O)(=O)N3CCCCC3)cc2)c1 | -6% | -1% | 5% | ? | -10% | 10% | · | ·
Nc1c(S(=O)(=O)O)cc(Nc2ccc(Nc3nc(Cl)nc(Nc4ccc(S(=O)(=O)O)cc4)n3)c(S(=O)(=O)O)c2)c2c1C(=O)c1ccccc1C2=O | · | · | 0.89µM* | · | 2µM* | 0.63µM* | 10µM* | 0.71µM*
O=C(CSc1nc(NS(=O)(=O)c2ccccc2)cc(=O)[nH]1)Nc1ccc(Cl)cc1 | ? | ? | -1% | ? | -11% | -4% | · | -16%
CCCCS(=O)(=O)/C=C\C1C2C=CC(C2)C1S(=O)(=O)CCCC (stereo not given) | 9% | 2% | 1% | 3% | 9% | -1% | · | ·
Cn1cc(C2=C(c3ccc(Cl)cc3Cl)C(=O)NC2=O)c2ccccc21 | 12% | -4% | ? | · | ? | ? | -9%[57.1 µM] | 25µM*
COc1ccc(Nc2nnc(-c3ccc(C(N)=O)cc3)c3ccccc23)cc1 | -24% | 0% | · | -12% | 5% | 31% | · | ·
CC(=O)Oc1ccc2c(=O)c(/C=N/c3cc(=O)[nH]c(=S)[nH]3)coc2c1 | -26% | 0% | 0% | -13% | -16% | 6% | · | -39%
N#Cc1cc2nc(O)c(O)nc2cc1[N+](=O)[O-] | -21% | 1% | 2% | -8% | -1% | ? | -10%[57.1 µM] | -82%
CN(C(=O)CSc1n[nH]c(=O)[nH]c1=O)c1ccccc1 | -2% | · | · | -3% | -4% | 16% | · | ·
O=C(COC(=O)CCNS(=O)(=O)c1cccc(C(F)(F)F)c1)NC(=O)NC1CCCCC1 | -5% | -6% | -11% | · | -7% | ? | 0% | ? | APE1 dye cs=-10%;APE1 FP inh=3%
Cc1ccc(C(=O)Nc2nc3nc(-c4ccccc4)cc(=O)n3[nH]2)cc1 | -16%[11.6 µM] | 1% | -5% | · | 14% | -1% | · | ?
COc1ccc(C)cc1NC(=O)NCc1ccc2c(c1)CCN2C(=O)c1ccccc1 | · | -5% | · | · | -14% | · | · | ·
CCOC(=O)c1cc2c(=O)n3ccccc3nc2n(Cc2ccco2)c1=NC(=O)c1ccccc1OC | ? | -24% | -21% | 6% | -12% | ? | · | -35%
CC1(C(=O)O)CCCN1C(=O)c1ccco1 (stereo not given) | 2% | · | · | · | · | · | · | ·
COc1ccc(Cl)cc1NC(=O)CN(C)S(=O)(=O)c1cccs1 | 8%[57.1 µM] | -4% | · | · | 12% | 49% | · | ·
COC(=O)c1cc2oc3ccccc3c2n1Cc1ccccn1 | -7% | -2% | -3% | · | 4% | ? | 2% | -2%[24.4 µM] | APE1 dye cs=-9%;APE1 FP inh=8%
CC(C)(C)C(=O)[C@@H]1[C@@H]2C(=O)N(Cc3ccccc3)C(=O)[C@@H]2[C@H]2c3ccccc3C=CN12 | · | -12% | -24% | · | · | ? | · | -14%
COc1cc(N)c(Cl)cc1C(=O)OCCN1CCCCC1 | · | -2% | -5% | · | 11µM* | ? | 26%[57.1 µM] | -4% | APE1 dye cs=-3%[57.1 µM];APE1 FP inh=-2%[57.1 µM]
Cc1ccc(SCC(CC(C)C)N2CCN(C)CCC2=O)cc1 (stereo not given) | · | 5% | -3% | · | -11% | 9% | · | ·
